PubChem BioAssay (NCATS)
Inconclusive results are not listed. Where a call stands in place of a potency, no number is given. Active and inactive are the calls of the source. Calls follow the shape of the dose curve; as a rule, active = well fitted inhibition curve with a large enough effect; inconclusive = small, poorly fitted or top-dose-only effect; inactive = no such curve, though single readings can be large or run the other way.

These compounds were tested on Zika virus NS2B-NS3 protease (linked construct) (assay: Primary screen NINDS Rhodamine qHTS for Zika virus inhibitors (AID 1347160; also: nearly all actives have a fitted effect of over 55% in size)). Details: purified NS2B-NS3 protease, Rhodamine110 substrate fluorescence; series mostly up to 33.1 µM.
How it was run: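 In 10 mM Tris-HCl pH 8.0 containing 0.01% Tween 20, linked NS2B-NS3 protease (25 nM final) is exposed to test compounds for 15 min. Cleavage of 1.5 microM Rhodamine110 substrate is tracked by fluorescence over 15 min.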
Potency is read from the fitted curve at half-maximal effect.

SMILES	Potency
CC1(C)CC2C3=CCC4[C@@]5(C)CC[C@H](OC6OCC(O)C(OC7OC(CO)C(O)C(O)C7O)C6O)C(C)(C)C5CC[C@@]4(C)[C@]3(C)C[C@H](O)[C@@]2(CO)[C@H](OC(=O)c2ccccc2)C1 (stereo partly drawn)	inactive
CC(=O)OC1CC(C(C)(C)O)OC2CCC3(C)OC4=C(C(=O)C=C5C(C)C(OC(C)=O)C6(C)C(C)OC546)C(O)C3C12C (stereo not drawn)	inactive
CC(C)C(O)(CO)CCO[C@@H]1O[C@H](CO[C@H]2OC[C@](O)(CO)[C@H]2O)[C@@H](O)[C@H](O)[C@H]1O (stereo partly drawn)	inactive
C#CCCCn1cc(-c2cccc3c2N[C@@H](C)CC(=O)N3)cn1	inactive
N#Cc1cccc(-c2c[nH]c3ncnc(N4CCOCC4)c23)c1	inactive
C/C=C(\C)C(=O)OC[C@H]1O[C@@H](O[C@H]2[C@@H](O[C@H]3O[C@H](CO)[C@@H](O)[C@H](O)[C@H]3O[C@@H]3O[C@H](CO)[C@@H](O)[C@H](O)[C@H]3O)O[C@H](COC(=O)/C(C)=C/C)[C@@H](O)[C@@H]2O)[C@H](O)[C@@H](O)[C@@H]1O	inactive
CC1(C)C(=O)N2c3ccccc3C(O)(CC(C(=O)O)n3cnc4ccccc4c3=O)C2N1O (stereo not drawn)	inactive
O=C(NC1Cc2ccccc2N(C[C@@H](O)CO)C1=O)c1cc2cc(Cl)sc2[nH]1 (stereo partly drawn)	inactive
CC(C)(O)C(O)C(=O)OCc1ccc(O[C@@H]2O[C@H](CO)[C@@H](O)[C@H](O)[C@H]2O)cc1 (stereo partly drawn)	inactive
COC(=O)C1=C[C@@H](O)[C@@H](O)[C@H](O[C@@H]2O[C@H](CO)[C@@H](O)[C@H](O)[C@H]2OC(=O)/C=C/c2ccccc2)C1	inactive
CC(O)CCc1ccc(O[C@@H]2O[C@H](CO)[C@@H](O)[C@H](O)[C@H]2O)cc1 (stereo partly drawn)	inactive
C=C1CC2C(C)(CCC(=O)O)C(C(C)(C)O)CCC2(C)C2(C(=O)OC)C(=O)C(C)(O)C(=O)C12C (stereo not drawn)	inactive
COC(=O)CCC1(C)C(C(C)(C)O)C(O)CC2(C)Oc3c(C)c4c(c(OC)c3CC21)C(=O)OC4 (stereo not drawn)	inactive
Cc1cc(CNC(=O)c2cc(C(=O)NCc3ccc(F)c(C)c3)ncn2)ccc1F	inactive
C[C@@H](NC(=O)c1cc(C(=O)N[C@@H](Cc2ccccc2)[C@H](O)CNC2CC2)cc(N(C)S(C)(=O)=O)c1)c1ccccc1	inactive
CC(C)C1(O)NC(=O)C(CC2(O)c3ccccc3N3C(=O)C(C)(C)NC32)n2c1nc1ccccc1c2=O (stereo not drawn)	inactive
OC[C@H]1O[C@@H](Oc2cc(O)cc(-c3cc4ccc(O[C@@H]5O[C@H](CO)[C@@H](O)[C@H](O)[C@H]5O)cc4o3)c2)[C@H](O)[C@@H](O)[C@@H]1O	inactive
CC1CCCCCCCc2cc(O)cc(O)c2C(=O)O1 (stereo not drawn)	15.8 µM (active)
Fc1ccc(-c2c3cccc(C(F)(F)F)c3nn2Cc2ccc(F)cc2Cl)cc1	inactive
COc1cc(O)cc2c1C(=O)OC(C)CCCCCCC2 (stereo not drawn)	14.1 µM (active)
C=C1CC[C@@]2(OC1)O[C@H]1CC3[C@@H]4CC=C5C[C@H](O[C@H]6OC[C@@H](O)C(O)[C@@H]6O[C@@H]6O[C@@H](C)[C@H](O)[C@@H](O[C@@H]7O[C@H](CO)[C@@H](O)[C@H](O)[C@H]7O)[C@H]6O)C[C@@H](O)[C@]5(C)C4CC[C@]3(C)[C@H]1[C@@H]2C (stereo partly drawn)	inactive
CCN=C1N[C@@H]2[C@@H](O)[C@H](O)[C@@H](CO)O[C@@H]2S1	inactive
CCC12CCCN3CCc4c(n(c5ccccc45)C(O)C1)C32 (stereo not drawn)	inactive
CC1(C)CC[C@]2(C(=O)OC3OC(CO)C(O)C(O)C3O)CC[C@]3(C)C(=CCC4[C@@]5(C)C[C@@H](O)[C@H](OC6OC(C(=O)O)C(O)C(O)C6O)C(C)(C)C5CC[C@]43C)[C@@H]2C1 (stereo partly drawn)	inactive
C[C@@H](c1ccccc1)N(C(N)=NC#N)c1cccc2ncccc12	inactive
CC1CC(O)/C=C/C(O)/C=C\C(=O)O1 (stereo not drawn)	inactive
COc1ccc(/C=C/C(=O)O[C@@H]2[C@@H](O)[C@@H](O)[C@H](O[C@H]3[C@@H]4C=CO[C@@H](O[C@@H]5O[C@H](CO)[C@@H](O)[C@H](O)[C@H]5O)[C@@H]4[C@@]4(CO)O[C@@H]34)O[C@H]2C)cc1	inactive
COC1CC(O[C@H]2CC[C@@]3(C)C(=CC[C@]4(O)C3[C@H](O)[C@@H](O)[C@]3(C)[C@@H]([C@H](C)O)CC[C@@]34O)C2)OC(C)C1OC1CC(OC)C(OC2CC(OC)C(OC3OC(C)C(OC4OC(CO)C(O)C(O)C4O)C(OC)C3O)C(C)O2)C(C)O1 (stereo partly drawn)	inactive
